Results from PubChem BioAssay AID686978 (National Center for Advancing Translational Sciences (NCATS), 2013).
Values joined by “and” are separate entries in the source; they are usually repeats but may differ in a detail not shown here. Equal values may be shown once. Out of some 420,000 compounds screened, about 64,000 (15%) were called active. Roughly 27% stayed inconclusive and do not appear here. The list is a sample of the results. Values without a mark were called inactive. Calls come from the whole dose curve; as a rule, active = well fitted inhibition curve with a large enough effect; inconclusive = small, poorly fitted or top-dose-only effect; inactive = flat fitted curve, though single readings scatter.

experiment: qHTS for Inhibitors of human tyrosyl-DNA phosphodiesterase 1 (TDP1): qHTS in cells in absence of CPT; conditions: DT40 Tdp1-/- hTDP1 cells, no CPT, ATP luminescence, 48 h; activity change, negative = growth inhibition: at 46.2 µM (top of the series); note: nearly all actives have a fitted effect of over 55% in size
In short: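 Chicken DT40 Tdp1-/- cells stably complemented with human TDP1 were seeded at 400 cells/well with DMSO in place of 20 nM camptothecin. After compound pinning, cells grew at least 48 hr at 37 °C; viability read by CellTiter-Glo luminescence.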
% is set by controls: 0 for no effect and ±100 for the full control effect; potency is the fitted concentration of half-maximal effect.

| SMILES | activity change, negative = growth inhibition | Potency |
| --- | --- | --- |
| COc1ccc(OC)c(NC(=O)c2ccc3c(c2)C(=O)N(c2ccc(OC(C)=O)cc2)C3=O)c1 | 13.3% |  |
| O=C1CCC/C(=N\NC(=O)NC2CCCCC2)C1 |  | inactive |
| COC(=O)CSc1nc(C2CC2)nc2ccccc12 | -3.67% |  |
| CC(=O)N1CCCc2ccc(NS(=O)(=O)c3ccc(F)cc3F)cc21 | -14.1% |  |
| COc1ccc(NC(=O)C(CC(C)C)NS(=O)(=O)c2ccc3c(c2)CCN3C(C)=O)cc1OC (stereo unspecified) | -10.4% |  |
| COC1=CC(=O)OC(C)(c2ccccc2)C1 (stereo unspecified) | -8.45% |  |
| CSc1ccc(CNC(=O)C2(C)CCCN2C)cc1 (stereo unspecified) | -20.4% |  |
| CCC(C)(C)n1nnnc1C(c1ccc(OC)c(OC)c1)N1CCN(C(=O)c2ccco2)CC1 (stereo unspecified) | 1.91% |  |
| Cc1ccc2[nH]c3c(=O)n(CC(=O)NC(C)C)ncc3c2c1 | 4.21% |  |
| Cn1c(-c2ccc(C(F)(F)F)cc2)cc2onc(-c3ccccc3)c2c1=O | -2.85% |  |
| N=C1c2ccccc2-c2ccccc21 | -6.61% |  |
| CC1=C(N2CCN(c3ncccn3)CC2)CCC1=O | 9.41% |  |
| Cc1cc(=O)oc(C)c1C(=O)NCc1ccc(F)cc1 | 1.68% |  |
| O=C1C2N=NN(CC(=O)N3N=C(c4cccc5ccccc45)CC3c3ccccc3)C2C(=O)N1c1ccccc1 (stereo unspecified) |  | 29.1 µM (active) |
| O=C(COc1ccc(Cl)cc1)N(Cc1ccco1)Cc1ccco1 |  | 20.6 µM (active) |
| NC(=O)CSc1nc2c(oc3ccccc32)c(=O)n1Cc1ccccc1 | -16.9% |  |
| CSc1nc(O)c(Cc2ccccc2)c(=O)[nH]1 | -0.545% |  |
| COc1cccc(C(=O)Nc2c3c(nn2-c2cccc(C)c2C)CS(=O)(=O)C3)c1OC |  | 15.8 µM (active) |
| COC(=O)c1ccccc1Oc1c(F)c(F)nc(N2CCOCC2)c1F | -5.44% |  |
| c1nc(COc2nsnc2N2CCOCC2)cs1 | -13.8% |  |
| COCCCNC(=O)/C=C/c1ccc(OCc2c(F)cccc2Cl)cc1 | 2.03% |  |
| O=c1c(-c2ccc(F)c(F)c2)nc2cncnc2n1-c1ccccc1 | -15.4% |  |

| SMILES | activity change, negative = growth inhibition | Potency |
| --- | --- | --- |
| OCCn1c(-c2ccccc2)csc1=Nc1ccccc1 |  | 16.4 µM (active) |
| Cn1c(=O)c2c(nc(SCC(=O)Nc3ccc(F)cc3)n2Cc2ccccc2)n(C)c1=O |  | 4.61 µM (active) |
| CCn1c(C)c(C)c2cc(C(=O)N3CCN(c4cccc(C)c4C)CC3)ccc21 |  | 23.1 µM (active) and 20.6 µM (active) |
| CCOc1ncccc1C(=O)NNC(=O)c1cccc(S(=O)(=O)Nc2ccccc2OC)c1 | -18.9% |  |
| Cc1c(Cl)c([N+](=O)[O-])nn1CC(=O)NCC1CCCO1 (stereo unspecified) | 7.74% |  |
| COc1ccc(CCNC(=O)CN(C)S(=O)(=O)c2ccc3nc(C)sc3c2)cc1OC | -11.5% |  |
| O=C(C(Cl)Cl)N1CCN(c2ccccn2)CC1 | -8.55% |  |
| Cc1ccnc(Nc2nc3ccccc3s2)n1 | -12.8% |  |
| O=C(CCS(=O)(=O)c1ccccc1)N(Cc1cccnc1)c1nc2c(F)cccc2s1 |  | 2.31 µM (active) |
| CCOC(=O)N1CCN(C(=O)c2n[nH]c(=O)c3ccccc23)CC1 | -14% |  |
| COC(=O)c1[nH]c2ccc(Br)cc2c1NC(=O)Oc1ccccc1 | 1.63% |  |
| O=C(O)CCn1c(O)c(C=C2N=c3ccccc3=N2)sc1=S |  | 18.4 µM (active) |
| Cc1cc(C)c2nc(NC(=O)c3ccc4c(c3)OCO4)sc2c1 | -19.9% |  |
| C/C(=N/OC(=O)c1cccc(C(F)(F)F)c1)c1cnccn1 | 0.852% |  |
| C=CCC[C@@H](Cc1ccc(F)cc1)C(=O)OC[C@H](Cc1c[nH]c2ccccc12)NC(=O)[C@@H](CC=C)CC(=O)N(CCO)Cc1ccccc1 |  | 16.4 µM (active) |
| Cc1cc(C)cc(N(CC(=O)Nc2c(C)n(C)n(-c3ccccc3)c2=O)S(C)(=O)=O)c1 | -0.0647% |  |
| COc1cc(OC)cc(C(=O)N[C@H](C(=O)OCC(=O)NC(C)c2ccccc2)C(C)C)c1 (stereo partly specified) | -21.4% |  |
| COc1ccc(NC(=O)C2Cc3c(-c4ccc5c(c4)OCO5)ccnc3O2)cn1 (stereo unspecified) |  | 4.61 µM (active) |
| CC(C)CC(=O)N1CCN(Cc2cccc(Cl)c2)CC1 | -15.7% |  |
| COCc1[nH]nc2c1C(C1C=CCCC1)C(C#N)=C(N)O2 (stereo unspecified) |  | 20.6 µM (active) |
| COc1ccc2cc(S(=O)(=O)Nc3ccccn3)ccc2c1 | -15.8% |  |
| CCCN(CCC)CCNC(=O)c1ccc2c(c1)NC(=O)C(CS(=O)(=O)Cc1cccc(Br)c1)N2 (stereo unspecified) | -13.6% |  |

| SMILES | activity change, negative = growth inhibition | Potency |
| --- | --- | --- |
| Cc1cccc2c1N(CCOc1ccccc1)C(=O)C2=O |  | 1.3 µM (active) |
| CN(C)C1CN(Cc2cn(Cc3ccccc3)nn2)S(=O)(=O)C1 (stereo unspecified) | -19.1% |  |
| O=C(Nc1sc2c(c1-c1nc3ccccc3[nH]1)CCCC2)C1CC1 | -0.787% |  |
| COc1ccccc1-c1c(C#N)c(N)nc2c1CCC2 | -24.4% |  |
| Cc1ccc(-n2nc(CO)c(C(=O)NCCc3ccccc3)n2)cc1 | 3.15% |  |
| CC(OC(=O)c1cccc(S(=O)(=O)N2CCOCC2)c1)C(=O)NCC1CCCCC1 (stereo unspecified) | 2.27% |  |
| COc1cccc(CNS(=O)(=O)c2ccc3c(c2)CC(C)N3C(=O)C2CCC2)c1 (stereo unspecified) |  | 16.4 µM (active) and 7.31 µM (active) |
| Cc1nc2cnc(Nc3ccccc3)nc2n(Cc2ccc(F)cc2)c1=O | -2.88% |  |
| Cc1ccc(NS(=O)(=O)c2ccc(F)cc2)nc1 | -4.34% |  |
| CC(C)(C)c1ccccc1NC(=O)CN1C(=O)NC2(CCCC2)C1=O | -9.88% |  |
| Cc1nc2ccccc2c(=O)n1CCCn1ccnc1 | -13.6% |  |
| CN(Cc1nc2ccccc2s1)C(=O)c1ccc(F)cc1 | -17.7% |  |
| CCOC(=O)c1nnn(CC(=O)Nc2cccc(F)c2)c1C(=O)OCC | -21.9% |  |
| CCOC(=O)c1nc(C)n(-c2ccc(Cl)cc2Cl)n1 | -12.1% |  |
| N#Cc1ccc(S(=O)(=O)NCC(=O)OCC(=O)NCCc2ccccc2)cc1 | 19.7% |  |
| C/C(=N\Nc1ccc(Cl)nn1)c1ccccc1O |  | 0.58 µM (active) |
| O=C(NCc1ccccc1)c1ccc(S(=O)(=O)Nc2cccc(C(F)(F)F)c2)cc1 | -0.815% |  |
| CCOC(=O)N1CCN(CCC(=O)Nc2ccccc2)CC1 | -12.8% |  |
| COCC(=O)Nc1c(C(=O)N2CCCC2)oc2ccccc12 | -12% |  |
| c1ccc(-c2[nH]ncc2-c2nc3ccccc3[nH]2)cc1 | 6.23% |  |
| CC(Oc1ccc(Cl)cc1)c1ccnn1S(C)(=O)=O (stereo unspecified) | -19.6% |  |
| CCSc1nc2c(c(=O)[nH]1)C(c1cccnc1)C(C(=O)OC(C)C)=C(C)N2 (stereo unspecified) | -29% |  |

| SMILES | activity change, negative = growth inhibition | Potency |
| --- | --- | --- |
| CCC(=O)N1c2ccc(S(=O)(=O)CCC(=O)N3CCN(c4ccccc4)CC3)cc2CC1C (stereo unspecified) | -26.5% |  |
| COC(=O)C(C(=O)Nc1cccc(Cl)c1C)C1CCCC1 (stereo unspecified) | -25.4% |  |
| CC(CC(=O)Nc1cc(C(F)(F)F)ccc1Cl)c1ccccc1 (stereo unspecified) | -13.9% |  |
| COc1ccc(C2=NOC(C(=O)NCc3ccco3)C2)cc1OC (stereo unspecified) |  | 2.59 µM (active) |
| Cc1cc(C(=O)OCC(=O)Nc2ccccc2Cl)c(C)o1 | -1.32% |  |
| Cc1ccc(S(=O)(=O)N2CCC(Oc3ccc(-n4cnnn4)cc3)CC2)cc1 | -1.55% |  |
| CN1CCNC(=O)C1CC(=O)NCCC1=CCCCC1 (stereo unspecified) | 2.56% |  |
| COc1cccc(C(=O)NCCS(=O)(=O)NCC2CCCO2)c1 (stereo unspecified) | -6.41% |  |
| O=C(CCc1ccccc1)NCCc1cccs1 | 14.1% |  |
| NS(=O)(=O)c1ccc(CNC(=O)c2cccc(S(=O)(=O)N3CCc4ccccc43)c2)cc1 |  | 9.2 µM (active) |
| COc1ccc(CN2CCN(Cc3ccc(OC)c(OC)c3OC)CC2)cc1 | -19.3% |  |
| O=C(Nc1cccc(Cl)c1)c1csnn1 | -4.55% |  |
| CCCCNC(=O)C1(c2ccc(OC)cc2)CCOCC1 | 5.04% |  |
| Cc1cccc(N(C)C(=O)CS(=O)(=O)c2cccc3nsnc23)c1 | -12.2% |  |
| COc1ccc(/C(O)=C2\C(=O)C(=O)N(Cc3ccco3)C2c2ccc(OC)cc2OC)cc1 (stereo unspecified) | -12.4% |  |
| O=C(O)CSc1ccc(S(=O)(=O)N2CCCC2)cn1 | 4.27% |  |
| COC(=O)C(C)n1cnc2c(nnn2-c2ccc(F)cc2)c1=O (stereo unspecified) | -4.65% |  |
| COc1ccc(CC(=O)NCc2nnc(SCC(=O)Nc3ncc(C)s3)n2C)cc1 |  | 16.4 µM (active) |
| CN(C)CCOc1cccc(Br)c1 | 1.1% |  |
| O=C(CSc1nc2c(c(=O)[nH]1)CN(Cc1ccc3c(c1)OCO3)CC2)Nc1cc(F)ccc1F | -18.4% |  |
| Cc1cccc(C)c1NC(=O)N1CC(C)OC(C)C1 (stereo unspecified) | 19.8% |  |
| O=C(c1[nH]ncc1-c1ccc(Cl)cc1)C1CO1 (stereo unspecified) |  | 4.61 µM (active) |

| SMILES | activity change, negative = growth inhibition | Potency |
| --- | --- | --- |
| Cc1ccc2nnn(Cc3cccc(C(C)(C)C)c3O)c2c1 |  | 11.6 µM (active) |
| N=c1oc2ccccc2cc1C(=O)N/N=C/c1ccccc1 | -7.25% |  |
| Cc1nn(CC(=O)N/N=C/c2ccc(F)cc2)c(C)c1[N+](=O)[O-] | 4.7% |  |
| COc1ccc(CCNC(=O)c2ccco2)cc1 | -29.5% |  |
| O=C(COC(=O)c1ccccc1)c1ccc2c(c1)OCCO2 | -6.69% |  |
| Cc1ccc(CCN2CC(C(=O)NCCc3ccccc3)CC2=O)cc1 (stereo unspecified) | -19.1% |  |
| CCOC(=O)C1CCN(Cc2ccc(-c3ccccc3)cc2)CC1 | 3.59% |  |
| CC1CCCCC12NC(=O)N(CC(=O)OCC(=O)NCc1ccc(F)cc1)C2=O (stereo unspecified) | 13% |  |
| COc1ccc(CCNC(=O)CN2CCC(n3nnc4cc(F)ccc43)CC2)cc1OC | -21.5% |  |
| CCNc1nc(N)nc(Oc2ccc(OCC)nn2)n1 | -5.62% |  |
| Cc1coc(C)c1C(=O)CC1(O)C(=O)N(C)c2ccc(Cl)cc21 (stereo unspecified) | -16.7% |  |
| CCN(CC)S(=O)(=O)c1ccc(N(C)Cc2cccc(OC)c2OC)nc1 |  | 18.4 µM (active) |
| O=C(CSc1ccc(-c2ccc(F)cc2)nn1)Nc1ccc2c(c1)OCCO2 | -27.9% |  |
| CC1=C(C(N)=O)C(c2sccc2C)n2nnnc2N1 (stereo unspecified) | -5.04% |  |
| O=C(NCCN1CCOCC1)c1cnn(-c2nccc(-c3cccs3)n2)c1C1CC1 | -8% |  |
| COc1cc(OC)cc(C(=O)OCC(=O)Nc2ccc(F)cc2F)c1 | 1.65% |  |
| O=[N+]([O-])c1ccc(S(=O)(=O)N2CCN(c3nc(-c4ccccc4)nc4ccccc34)CC2)cc1 | -8.56% |  |
| CCc1ccc(N(CC(=O)Nc2sc3c(c2C(=O)OC)CCCC3)S(C)(=O)=O)cc1 |  | 23.1 µM (active) |
